Measured values from PubChem BioAssay (NCATS).
Results filed as inconclusive are left out. Active and inactive are the calls of the source. The call rests on the fitted dose curve; in most records, active means well fitted curve in the direction sought with a large enough effect; inconclusive means small, poorly fitted or top-dose-only effect, or another doubt; inactive means no such curve, though single readings can be large; an effect the other way counts as inactive or inconclusive. Square brackets hold non-standard residues; d marks the D form. Peptide text beside a SMILES is read from it. ξ: configuration not given here. ξL = CC(C)CC(N)C(=O)O

Legend:
[1] = HEK293 18hr Apoptosis Induction qHTS against the NCATS CANVASS Library (AID 1347357); further: potency means the concentration at half of the fitted maximal effect
Procedure, shortened: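 Luminescent caspase-3/7 signal is measured in HEK293 cells exposed for 18 hours to an 11-point concentration series; doxorubicin serves as the plate control.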

[2] = HPAF-II 12hr Apoptosis Induction qHTS against the NCATS CANVASS Library (AID 1347358)
Procedure, shortened: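 HPAF-II cells (500/well, DMEM + 10% FBS) were exposed to compounds for 12 hours at 37 degrees C. Caspase-3/7 activity was then read by Caspase-Glo 3/7 luminescence after 15 min at room temperature.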

[3] = HEK293 24hr Apoptosis Induction qHTS against the NCATS CANVASS Library (AID 1347359); further: potency means the concentration at half of the fitted maximal effect
Procedure, shortened: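 HEK293 cells, 500 per well, exposed to an 11-point compound series for 24 hours at 37 degrees C. Caspase 3/7 activity read by Caspase-Glo luminescence (DEVD substrate) after 15 min at room temperature.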

[4] = HPAF-II 18hr Apoptosis Induction qHTS against the NCATS CANVASS Library (AID 1347360)
Procedure, shortened: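 Apoptosis was scored as caspase-3/7 activity in HPAF-II pancreatic cancer cells treated 18 hours with an 11-point concentration series.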

[5] = HEK293 12hr Apoptosis Induction qHTS against the NCATS CANVASS Library (AID 1347361)
Procedure, shortened: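 Apoptosis in HEK293 was scored as caspase-3/7 luminescence following 12 h treatment with a compound concentration series in qHTS format.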

[6] = tested on: NAD(P)H diaphorase (Clostridium kluyveri); assay: Diaphorse counterscreen qHTS: Assay Interference Panel against the NCATS CANVASS Library (AID 1347362)
Procedure, shortened: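 Clostridium kluyveri diaphorase in PBS + 0.01% Tween-20 preincubated 15 min with compounds. Resazurin and NADH then added for 5 min at room temperature in the dark; resorufin fluorescence read (ex 525, em 598).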

[7] = target: Luciferin 4-monooxygenase (Photinus pyralis) (UniProt P08659); assay: Firefly luciferase counterscreen qHTS: Assay Interference Panel against the NCATS CANVASS Library (AID 1347363); further: potency means the concentration at half of the fitted maximal effect
Sequence of Luciferin 4-monooxygenase (Photinus pyralis) (P08659 whole entry, looked up): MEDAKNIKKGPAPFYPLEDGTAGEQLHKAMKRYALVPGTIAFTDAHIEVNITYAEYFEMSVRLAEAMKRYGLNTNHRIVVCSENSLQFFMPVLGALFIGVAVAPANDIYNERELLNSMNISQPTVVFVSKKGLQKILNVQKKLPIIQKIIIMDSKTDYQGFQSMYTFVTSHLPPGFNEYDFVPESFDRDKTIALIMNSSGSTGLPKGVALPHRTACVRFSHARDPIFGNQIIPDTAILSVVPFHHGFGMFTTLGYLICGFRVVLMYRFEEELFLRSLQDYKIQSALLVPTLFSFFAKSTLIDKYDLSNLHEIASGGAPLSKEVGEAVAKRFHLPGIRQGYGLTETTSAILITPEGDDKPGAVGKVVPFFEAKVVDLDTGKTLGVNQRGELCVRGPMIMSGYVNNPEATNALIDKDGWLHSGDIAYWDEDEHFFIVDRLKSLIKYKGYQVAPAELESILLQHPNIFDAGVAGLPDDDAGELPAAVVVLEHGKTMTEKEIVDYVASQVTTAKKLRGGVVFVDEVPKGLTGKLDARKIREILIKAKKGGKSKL
Procedure, shortened: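 Purified P. pyralis luciferase (0.04 ug/mL, 4x reagent) added to Tris-acetate buffer with 0.013 mM D-luciferin, 0.013 mM ATP and 13.3 mM Mg-acetate; compounds preincubated 15 min, then luminescence read after 5 min, RT.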

[8] = KB-3-1 Cancer Cell Toxicity qHTS against the NCATS CANVASS Library (AID 1347366); further: nearly all actives have a fitted effect of over 75% in size; further: potency means the concentration at half of the fitted maximal effect
Procedure, shortened: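 Seed KB-3-1 cells at 500/well in DMEM with 10% FBS, add compounds, incubate 72 hr at 37C and 5% CO2, then add CellTiter-Glo and read luminescence after 10 minutes.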

[9] = qHTS for ATAD5 Agonist screened against the NCATS CANVASS Library (AID 1347367);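 further: luciferase reporter driven by ATAD5 which rises upon DNA damage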
Procedure, shortened: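 Step one plated reporter cells and let them acclimate 5hr. Step two pinned compounds with MMS as positive and 0.46% DMSO as negative control. After 16hr incubation, fluorescence viability then luminescence were read.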

[10] = qHTS for ATAD5 Antagonist screened against the NCATS CANVASS Library (AID 1347370); further: nearly all actives have a fitted effect of over 65% in size; further: potency means the concentration at half of the fitted maximal effect
Procedure, shortened: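 HEK293T cells with a stably integrated ATAD5-controlled luciferase reporter were exposed to compounds (11-pt) alongside 10 uM 5-fluorouridine as ATAD5 stabilizer for 16hr at 37C. Viability was read by CellTiter-Fluor fluorescence, then ATAD5 by luminescence.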

[11] = J3T Cancer Cell Toxicity qHTS against the NCATS CANVASS Library (AID 1347371); further: potency means the concentration at half of the fitted maximal effect
Procedure, shortened: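 J3T dog glioma cells (500 cells/well) were exposed to compounds in an 11-point series for 72 hr at 37C, 5% CO2. Cytotoxicity was read as ATP content by CellTiterGlo luminescence.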

[12] = target: Nuclear receptor subfamily 1 group I member 3 (Homo sapiens) (UniProt Q14994); assay: qHTS for Constitutive Androstane Receptor (CAR) Antagonist screened against the NCATS CANVASS Library (AID 1347372); further: potency means the concentration at half of the fitted maximal effect
Sequence of Nuclear receptor subfamily 1 group I member 3 (Homo sapiens) (Q14994 whole entry, looked up): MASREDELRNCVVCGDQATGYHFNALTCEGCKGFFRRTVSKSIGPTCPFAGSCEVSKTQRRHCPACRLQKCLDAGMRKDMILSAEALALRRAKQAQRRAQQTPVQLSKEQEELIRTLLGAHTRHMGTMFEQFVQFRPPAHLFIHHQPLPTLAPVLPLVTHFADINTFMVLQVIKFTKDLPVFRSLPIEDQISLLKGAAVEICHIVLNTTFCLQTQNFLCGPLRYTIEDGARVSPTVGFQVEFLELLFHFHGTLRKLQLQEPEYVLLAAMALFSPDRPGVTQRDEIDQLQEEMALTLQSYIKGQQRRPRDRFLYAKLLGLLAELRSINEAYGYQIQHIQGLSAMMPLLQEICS
Procedure, shortened: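 HepG2 cells stably carrying hCAR and CYP2B6-2.2kb luciferase reporter, 2500 cells/well, compound with 50 nM CITCO agonist for 24hr at 37C. ONE-Glo luminescence measured CAR activity; CellTiter-Fluor read viability.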

[13] = target: Nuclear receptor subfamily 1 group I member 3 (Homo sapiens) (UniProt Q14994); assay: qHTS for Constitutive Androstane Receptor (CAR) Agonist screened against the NCATS CANVASS Library (AID 1347373);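 further: every well also contained 1.5 µM PK11195 alongside the test compound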; further: potency means the concentration at half of the fitted maximal effect
Procedure, shortened: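 HepG2 cells stably expressing hCAR and a CYP2B6-2.2kb luciferase reporter were treated for 24hr at 37C with compounds (11-point qHTS) in the presence of 1.5uM PK11195. Reporter activation was read by ONE-Glo luminescence.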

[14] = qHTS for Hypoxia signaling pathway (HIF-1) agonists against the NCATS CANVASS Library (AID 1347375)
Procedure, shortened: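 HRE-bla ME-180 cells (beta-lactamase reporter under hypoxia responsive element) in 0.5% dialyzed FBS medium, 5 h at 37C, then compound 17 h, 11-point qHTS series. CCF4-AM FRET substrate 2 h RT; 460/530 nm emission read.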

[15] = 10-beta competent E. coli microbial cell viability qHTS against the NCATS CANVASS Library (AID 1347376); further: series mostly up to about 46 µM
Procedure, shortened: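 10-beta competent E. coli (0.9 OD culture diluted to 0.2 OD) exposed to compounds in an 11-point qHTS series, incubated overnight at 37C, 5% CO2. Viability read as ATP by BacTiter-Glo luminescence after 20 min at room temperature.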

[16] = qHTS for Inflammasome Signaling Inhibitors: IL-1-beta AlphaLISA screen against the NCATS CANVASS Library (AID 1347379);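 further: human THP-1 cells primed with LPS then triggered with ATP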
Procedure, shortened: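 Human THP-1 cells were pretreated 1 hr at 37 °C with compounds (up to 57.5 uM final), then stimulated with LPS (250 ng/mL final) and ATP (1.25 mM final). Secreted IL-1B was read by AlphaLISA after 16 hr.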

[17] = Inflammasome Signaling qHTS Counterscreen: IL-1-beta AlphaLISA counterscreen against the NCATS CANVASS Library (AID 1347381);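 further: cell-free check with purified IL-1β in medium and no THP-1 cells; series mostly up to about 57 µM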
Procedure, shortened: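 To flag interference with the AlphaLISA read-out, a known amount of purified IL-1-beta (4 pg) replaced cell supernatant. Detection used anti-IL-1-beta acceptor beads, biotinylated antibody and streptavidin donor beads at room temperature.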

[18] = Cytotoxicity qHTS for assessment of Hepg2 cells membrane integrity screened against the NCATS CANVASS Library (AID 1347387)
Procedure, shortened: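 HepG2 cells (2000/well) attached overnight at 37C, then received compounds in an 11-point series at 0.59 nM - 46 uM final for 5 hr. LDH release was detected fluorometrically (ex 560/em 590 nm) with CytoTox-ONE reagent after 10 min at room temperature.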

[19] = qHTS for activators of dead-cell proteases activity screened against the NCATS CANVASS Library (AID 1347392);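 further: luminescence from protease leaking out of membrane-damaged cells cleaving impermeant substrate; rising signal means more cytotoxicity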
Procedure, shortened: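 HepG2 cells, 2000/well, attached 18 h at 37C, then exposed to compounds (11-point qHTS) for 5 h. Dead-cell protease release read as luminescence from cell-impermeant AAF-aminoluciferin substrate after 15 min at room temperature.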

[20] = Viability qHTS for inhibitors of the SERCaMP assay screened against the NCATS CANVASS Library (AID 1347400); further: nearly all actives have a fitted effect of over 70% in size; further: potency means the concentration at half of the fitted maximal effect
Procedure, shortened: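 SH-SY5Y-GLuc SERCaMP MJH297-derived cells (1000 cells/well) were pre-incubated 4 h at 37C, then exposed to compounds for 48 h. Viability was read as CellTiter-Glo luminescence; bortezomib served as positive control.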

Measured: Potency

CC(=O)N[C@H](C)c1nc(/C=C/C=C/C(=O)CC2CC(=O)CC[C@]2(C)O)cs1 (some centres undefined)
inactive: all assays above

CO[C@@H](C[C@@H](C)[C@@H](O)/C=C/C=C/CNC(=O)C(C)(C)[C@H](O)\C(C)=C/C=C\C=C\Cc1cnco1)[C@]1(O)[C@@H](C)C(=O)N(C)[C@@]12COC2=O
inactive: all assays above

COc1ccc([C@@H]2c3cc4c(cc3C(=O)C(C)C2C)OCO4)cc1OC (some centres undefined)
not listed: [10] | [13]
inactive: all other assays above

COc1c(O)cc(O)c2c(=O)cc(-c3ccccc3)oc12
not listed: [8] | [16]
inactive: all other assays above

COc1cc2ccc(=O)oc2c(O)c1O[C@@H]1O[C@H](CO)[C@@H](O)[C@H](O)[C@H]1O
not listed: [16]
inactive: all other assays above

C/C(=C\[C@@H](C)CC/C=C/CC/C=C/C(=O)O)[C@H](O)[C@H](C)C(=O)CCCC1CC(=O)NC(=O)C1
inactive: all assays above

CC[C@@H](C)[C@H]1NC(=O)C(CC(C)C)NC(=O)[C@@H](CC(C)C)NC(=O)[C@H](Cc2c[nH]c3ccccc23)NC(=O)CNC(=O)[C@@H](CC(N)=O)NC1=O (stereo partly drawn) (cyclo(GW[dL][ξL][dI][dN]))
not listed: [8] | [9] | [11] | [18] | [19] | [20]
inactive: all other assays above

Cc1cc(O)cc2c1C(=O)c1c(O)cc(O)cc1C2=O
inactive: all assays above

C=CC(C)(C)C(=O)[C@@H](C)[C@@H]1CC[C@@](C)(C=C)O1
inactive: all assays above

CC[C@@H]1C[C@@]2(CC)OC(=O)[C@@]3(CC)[C@H](CC)[C@@H]1[C@@H]23
active: [20] 6.04 µM
not listed: [12]
inactive: all other assays above

C=C1[C@@]2(C)CC3C4(C)CCC(O)C(C)(C)C4CCC3(C)[C@]1(C(=O)OC)C(=O)C(C)(O)C2=O (some centres undefined)
inactive: all assays above

CC(C)=CCCC(C)(O)[C@H]1CC=C(C)C(O)C1 (some centres undefined)
inactive: all assays above

C[C@@]12CCC[C@@](C)(C(=O)OP(=O)(O)OC[C@H]3O[C@@H](n4cnc5c(N)ncnc54)[C@H](O)[C@@H]3O)[C@H]1C[C@@H](O)[C@@]13C[C@@H](CC[C@@H]21)[C@](C)(O)C3
active: [11] 16.6 µM
inactive: all other assays above

O=Cc1ccc2n1C[C@]1(C[C@H](O)[C@@H](CO)O1)OC2
inactive: all assays above

COc1ccc(-c2oc3cc(OC)cc(OC)c3c(=O)c2O)cc1
not listed: [10] | [20]
inactive: all other assays above

COC(=O)c1cccc2oc(-c3cccc4oc(-c5c(C)cccc5O)nc34)nc12
active: [10] 8.31 µM
not listed: [13]
inactive: all other assays above

C[C@@]12CCC[C@@](C)(C(=O)O)[C@H]1C[C@@H](O)[C@@]13C[C@@H](CC[C@@H]21)[C@](C)(O)C3
not listed: [15]
inactive: all other assays above

O=C1CC(c2ccc(O)cc2)Oc2ccccc21 (centres undefined)
active: [7] 5.44 µM | [13] 23.4 µM
not listed: [15] | [16] | [20]
inactive: all other assays above

C=C(Cl)[C@](Cl)(CBr)CC[C@@H](Br)C(C)(C)Cl
active: [8] 20.9 µM | [10] 23.4 µM | [11] 4.18 µM | [16] 4.85 µM
not listed: [14] | [18] | [19]
inactive: all other assays above

C=C(C)C(=O)O[C@H]1C[C@@]2(C)OC(=CC2=O)/C(C)=C\[C@H]2OC(=O)C(=C)[C@H]12
active: [1] 2.96 µM | [3] 2.96 µM | [8] 3.32 µM | [10] 2.95 µM | [11] 1.66 µM | [12] 11.7 µM | [16] 1.37 µM | [20] 4.8 µM
not listed: [5] | [14] | [18] | [19]
inactive: all other assays above

O=C1CC(c2ccc(O)cc2)Oc2cc(O)cc(O)c21 (centres undefined)
not listed: [14]
inactive: all other assays above

O=C1c2c(O)cc(O)cc2OC(c2ccc(O)cc2)C1O (centres undefined)
inactive: all assays above

CO[C@@H]1[C@H](O)[C@@H](C)O[C@@H](OC[C@@H]2C(C)OC(=O)/C=C/[C@H](C)C(O[C@@H]3O[C@H](C)CC4(OC(=O)O[C@@H]4C)C3O)[C@@H](C)CC(C)C(=O)/C=C/[C@H]3OC23)[C@@H]1OC (some centres undefined)
active: [10] 16.6 µM | [11] 13.2 µM | [12] 20.9 µM | [20] 42.8 µM
not listed: [1] | [3] | [5] | [8]
inactive: all other assays above
